Laboratory results from the supplement of paper PMC10646978.
± gives the standard deviation.

Legend:
Details in all cases: modulator concentration 10 µM
[1] = system: RAW-Dual (murine macrophage reporter line); test: NF-kB reporter (SEAP) activity fold change vs agonist alone; higher = enhanced NF-kB activity
Outline: (§1)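 In 384-well plates holding 50 000 RAW-Dual murine macrophage reporter cells per well, compound at 10 μM final was pre-incubated for 1 hour at 37 °C, after which a PRR agonist was added overnight. Supernatant SEAP read with QUANTI-Blue at 620 nm absorbance reported NF-κB, and Lucia luciferase read with QUANTI-Luc luminescence reported IRF. Fold change values come from dividing each reporter signal by the mean of agonist-only control wells on the same plate, averaged over replicate plates with propagated errors.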

[2] = system: RAW-Dual (murine macrophage reporter line); test: IRF reporter (Lucia luciferase) activity fold change vs agonist alone; higher = enhanced IRF activity
Outline: as §1

[3] = system: RAW-Dual (murine macrophage reporter line); test: viability score (confluency relative to resting cells, overnight) (fraction); higher = more viable, active = viable (0.7 or more)
Outline: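 In 384-well plates, RAW-Dual macrophages received compound at a final 10 μM overnight. Two confluency masks were then made with IncuCyte software from IncuCyte images of all imaged wells. The viability score is defined as confluency relative to resting cells. Passing the cutoff required both masks to lie above 70% of resting cells.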

[4] = agonist: CpG ODN 1826 0.5 ug/mL

Row | Structure (SMILES) | NF-kB reporter [1, 4] | NF-kB reporter ([1]; agonist: LPS 0.1 ug/mL) | NF-kB reporter ([1]; agonist: MPLA […]) | IRF reporter ([2]; agonist: 3'3'-cGAMP 10 ug/mL) | IRF reporter ([2]; agonist: LPS 0.1 ug/mL) | IRF reporter ([2]; agonist: MPLA […]) | viability score [3]
1 | Cc1nnc(C)n1N=Cc1ccc(C(F)(F)F)cc1 | 0.898 ± 0.058 | 0.789 ± 0.061 | 0.962 ± 0.038 | 0.957 ± 0.04 | 0.909 ± 0.063 | 0.886 ± 0.093 | 0.996 (active)
2 | Oc1ccc(N=Cc2ccccc2O)cc1 | 1.35 ± 0.17 | 1.24 ± 0.086 | 1.51 ± 0.1 | 0.491 ± 0.11 | 0.733 ± 0.043 | 0.839 ± 0.14 | 0.584 (inactive)
3 | CC[C@@]1(O)C(=O)OCc2c1cc1n(c2=O)Cc2cc3c(CN(C)C)c(O)ccc3nc2-1 [Prestw-1196] | 2.33 ± 0.13 | 1.27 ± 0.08 | 2.43 ± 0.16 | 2.88 ± 0.099 | 3.79 ± 0.35 | 3.07 ± 0.43 | 0.689 (inactive)
4 | C[C@@H]1CCN(C(=O)CC#N)C[C@@H]1N(C)c1ncnc2[nH]ccc12.O=C(O)CC(O)(CC(=O)O)C(=O)O | 1.05 ± 0.29 | 0.628 ± 0.047 | 0.885 ± 0.06 | 0.182 ± 0.0066 | 0.366 ± 0.056 | 0.507 ± 0.1 | 0.603 (inactive)
5 | CCCCn1c(CNC(=O)c2cccs2)nc2ccccc21 | 0.926 ± 0.077 | 0.98 ± 0.06 | 1.03 ± 0.061 | 1.03 ± 0.06 | 1.15 ± 0.093 | 0.921 ± 0.15 | 0.983 (active)
6 | COc1ccc2sc(C)[n+](CCCS(=O)(=O)[O-])c2c1 | 0.951 ± 0.088 | 1.08 ± 0.074 | 0.923 ± 0.064 | 0.923 ± 0.086 | 1.05 ± 0.12 | 1.1 ± 0.3 | 1 (active)
7 | Cc1cc(C(O)CNC(=O)c2ccc(C(F)(F)F)nc2)c(C)o1 (stereo unspecified) | 1.25 ± 0.083 | 1.05 ± 0.085 | 1.01 ± 0.029 | 0.965 ± 0.049 | 1.04 ± 0.053 | 1.16 ± 0.11 | 1 (active)
8 | CN1C(=N)NC(=O)C1=Cc1cc(Br)cc(Br)c1O | 0.879 ± 0.099 | 0.898 ± 0.09 | 0.954 ± 0.04 | 0.96 ± 0.069 | 0.951 ± 0.046 | 1.01 ± 0.11 | 0.998 (active)
9 | COc1ccc(-c2cc(=O)c3c(O)cc(O)cc3o2)cc1O | 1.38 ± 0.11 | 1.15 ± 0.056 | 1.3 ± 0.04 | 0.641 ± 0.036 | 0.426 ± 0.076 | 0.356 ± 0.063 | 0.985 (active)
10 | Cc1cccc(C)c1N(CC(=O)Nc1ccc(-c2ncon2)cc1)C(=O)C1CCS(=O)(=O)CC1 | 1.06 ± 0.083 | 0.939 ± 0.075 | 1.05 ± 0.024 | 0.976 ± 0.098 | 0.997 ± 0.13 | 0.982 ± 0.086 | 0.999 (active)
11 | O=C(O)c1cc2nc(-c3ccc(Cl)c(Cl)c3)cc(C(F)(F)F)n2n1 | 0.958 ± 0.076 | 1.09 ± 0.06 | 0.973 ± 0.058 | 1.02 ± 0.031 | 1.66 ± 0.2 | 1.13 ± 0.11 | 1.01 (active)
12 | COC1CCN(C2CN(C(=O)CCn3cnc4ccccc4c3=O)C2)CC1 | 1.05 ± 0.052 | 1.08 ± 0.092 | 0.882 ± 0.044 | 1.01 ± 0.052 | 1.27 ± 0.076 | 1.13 ± 0.24 | 0.994 (active)
13 | CN(C)CCC(c1ccc(Br)cc1)c1ccccn1.O=C(O)/C=C\C(=O)O (stereo unspecified) | 1.07 ± 0.14 | 1.15 ± 0.27 | 0.939 ± 0.052 | 0.71 ± 0.024 | 1.17 ± 0.34 | 0.918 ± 0.086 | 1.01 (active)
